The nature of test [1]: AOX inhibitors, oxygen consumption, profiling panel (AID 1259412).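 As to growth (% of control): growth monitored over 72 h.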 Conditions: AOX-dependent respiration, at 500 µM; for growth (% of control): O2 uptake, measured here: growth; for O2 uptake (% of control): measured here: O2 uptake, control condition (no AOX).
Test [2] deals with alternative oxidase (AOX). The test is described as above. The settings on record: AOX-dependent respiration, at 500 µM, stronger effect = lower value.
Where [3] appears, read: AOX-dependent treatment condition, stronger effect = lower value.

Active and inactive are the calls of the source. No rule for the calls is given here.

Take `N#Cc1cccc(C(=O)Nc2cccc(OCc3ccccc3)c2)c1`: the growth (% of control) is 108% in test [1] (setting [3]) and 90.3% in test [1] (control condition). For the same molecule, the values for the O2 uptake (% of control) in test [1] (stronger effect = lower value) and in test [2] were 90.1% and 39.1% (active), respectively.
The like results for `COc1cccc(C(=O)Nc2cccc(OCc3ccccc3)c2)c1` were, in that order, 105%, 86.7%, 91.3% and 79% (active).
The like results for `Cc1cccc(C(=O)Nc2cccc(C(F)(F)F)c2)c1` were, in that order, 54.5%, 88.4%, 101% and 15.2% (active).
With `O=C(Nc1cccc([N+](=O)[O-])c1)c1cccc(Br)c1`, the figures for the growth (% of control) in test [1] (setting [3]) and in test [1] (control condition) were 74.5% and 80.8%, respectively. The O2 uptake (% of control) in test [1] (stronger effect = lower value) was 95.1%; in test [2] it was 23.6% (active).
The like results for `COc1cccc(C(=O)Nc2cccc(I)c2)c1` were, in that order, 78.2%, 80%, 92.5% and 23% (active).
As for `COc1cc(NC(=O)c2ccccc2I)cc(OC)c1OC`, the figures for the growth (% of control) in test [1] (setting [3]) and in test [1] (control condition) were 91.6% and 90.9%, respectively. Further, the O2 uptake (% of control) in test [1] (stronger effect = lower value) was 92.4%; in test [2], 80% (active).
For `CCN(CC)CCNC(=O)c1ccccc1`, the growth (% of control) in test [1] (setting [3]) was 92.5%; in test [1] (control condition), 87.9%. In addition, the O2 uptake (% of control) was 95.7% in test [1] (stronger effect = lower value) and 78.4% (active) in test [2].
The like results for `COc1cccc(C(=O)Nc2cccc(Cl)c2)c1` were, in that order, 0%, 33%, 76.3% and 33.2% (active).
On the same counts, the results for `O=C(Nc1cccc(C(F)(F)F)c1)c1cccc(Br)c1` are 58.1%, 99.1%, 80.2% and 22.3% (active).
On the same counts, the results for `O=C(Nc1cccc(F)c1)c1cccc(Br)c1` are 23.1%, 88%, 73.7% and 28.7% (active).
`O=C(Nc1ccccc1)c1cccc(Br)c1`: the growth (% of control) in test [1] (setting [3]) stood at 75%; in test [1] (control condition), 91.1%. The O2 uptake (% of control) in test [1] (stronger effect = lower value) is 89.6%; in test [2] it was 19.3% (active).
In the case of `N#Cc1cccc(C(=O)Nc2cccc(I)c2)c1`, the growth (% of control) worked out at 103% in test [1] (setting [3]) and 117% in test [1] (control condition). Also, the O2 uptake (% of control) in test [1] (stronger effect = lower value) was 87.8%; in test [2], 32.6% (active).
The like results for `COc1cc(NC(=O)c2ccccc2)cc(OC)c1OC` were, in that order, 84.6%, 76%, 95.8% and 61.1% (active).
As to `O=C(Nc1cccc(F)c1)c1cccc(F)c1`, the growth (% of control) in test [1] (setting [3]) was 23%; in test [1] (control condition), 78.7%. The O2 uptake (% of control) is 103% in test [1] (stronger effect = lower value) and 52.3% (active) in test [2].
The like results for `O=C(Nc1cccc(Cl)c1)c1cccc(Br)c1` were, in that order, 71.8%, 101%, 85% and 15% (active).
With `O=C(Nc1cccc(OCc2ccccc2)c1)c1cccc(Cl)c1`, the growth (% of control) was determined as 95.6% in test [1] (setting [3]) and 92.6% in test [1] (control condition). Also, the O2 uptake (% of control) in test [1] (stronger effect = lower value) was 110%; in test [2] it was 76.1% (active).
On the same counts, the results for `COc1cccc(C(=O)Nc2cccc(F)c2)c1` are 7.84%, 32.6%, 79.2% and 44.5% (active).
As to `Cc1cccc(C(=O)Nc2cccc(NC(=O)c3cccc(C)c3)c2)c1`, the growth (% of control) in test [1] (setting [3]) was found to be 70.5%; in test [1] (control condition) it was 118%. Besides, the values for the O2 uptake (% of control) in test [1] (stronger effect = lower value) and in test [2] were 102% and 51.6% (active), respectively.
For `O=C(Nc1cccc(Br)c1)c1cccc(Cl)c1`, the growth (% of control) in test [1] (setting [3]) was found to be 65.4%; in test [1] (control condition), 91.3%. Besides, the results for the O2 uptake (% of control) in test [1] (stronger effect = lower value) and in test [2] were 95.9% and 12% (active), respectively.
Turning to `O=C(Nc1cccc(I)c1)c1ccccc1I`, the growth (% of control) came to 112% in test [1] (setting [3]) and 94.8% in test [1] (control condition). The O2 uptake (% of control) was 84% in test [1] (stronger effect = lower value) and 13.1% (active) in test [2].
For `COc1cc(NC(=O)c2cccc(C)c2)cc(OC)c1OC`, the growth (% of control) in test [1] (setting [3]) worked out at 85.5%; in test [1] (control condition), 96.2%. Also, the O2 uptake (% of control) in test [1] (stronger effect = lower value) was 83.6%; in test [2], 66.4% (active).
Take `Cc1cccc(C(=O)Nc2cccc(F)c2)c1`: the growth (% of control) in test [1] (setting [3]) was 0.51%; in test [1] (control condition) it was 43.4%. Moreover, the O2 uptake (% of control) in test [1] (stronger effect = lower value) is 87.8%; in test [2], 30.7% (active).
On to `NC(=O)c1ccccc1NC(=O)c1cccc(Br)c1`, for which the growth (% of control) in test [1] (setting [3]) came out at 97.2%; in test [1] (control condition) it was 80.6%. Also, the O2 uptake (% of control) in test [1] (stronger effect = lower value) was 80.8%; in test [2], 36.9% (active).
Turning to `O=C(Nc1ccccc1)c1cccc(Cl)c1`, the growth (% of control) in test [1] (setting [3]) came out at 92.3%; in test [1] (control condition) it was 91.8%. For the same molecule, the values for the O2 uptake (% of control) in test [1] (stronger effect = lower value) and in test [2] were 94.9% and 22% (active), respectively.
The like results for `O=C(Nc1cccc([N+](=O)[O-])c1)c1cccc(I)c1` were, in that order, 68.4%, 95.6%, 93.5% and 21% (active).
In the case of `COc1cccc(C(=O)NCc2ccc3c(c2)OCO3)c1`, the growth (% of control) was 46.4% in test [1] (setting [3]) and 57% in test [1] (control condition). The O2 uptake (% of control) was 95.8% in test [1] (stronger effect = lower value) and 36.4% (active) in test [2].
On the same counts, the results for `COc1cccc(C(=O)Nc2ccccc2C(N)=O)c1` are 80.1%, 82.1%, 93.7% and 76.2% (inactive).
`COc1cccc(C(=O)Nc2cccc([N+](=O)[O-])c2)c1`: the growth (% of control) in test [1] (setting [3]) was 63.7%; in test [1] (control condition), 109%. For the same molecule, the O2 uptake (% of control) was 91.5% in test [1] (stronger effect = lower value) and 31.9% (active) in test [2].
`O=C(Nc1cccc(OCc2ccccc2)c1)c1cccc(I)c1`: the growth (% of control) in test [1] (setting [3]) stood at 36.7%; in test [1] (control condition), 57%. Also, the O2 uptake (% of control) was 100% in test [1] (stronger effect = lower value) and 51.2% (active) in test [2].
On to `O=C(Nc1cccc(OCc2ccccc2)c1)c1cccc(F)c1`, for which the growth (% of control) in test [1] (setting [3]) is 86%; in test [1] (control condition) it was 81.9%. Further, the O2 uptake (% of control) in test [1] (stronger effect = lower value) was 97.4%; in test [2] it was 41.2% (active).
The like results for `O=C(Nc1ccc(N2CCOCC2)cc1)c1cccc(I)c1` were, in that order, 95.3%, 99.3%, 94.4% and 74.5% (inactive).
Regarding `N#Cc1cccc(C(=O)Nc2cccc(Cl)c2)c1`, the figures for the growth (% of control) in test [1] (setting [3]) and in test [1] (control condition) were 54.1% and 87.1%, respectively. Besides, the O2 uptake (% of control) in test [1] (stronger effect = lower value) is 87.4%; in test [2], 27.6% (active).
For `Cc1cccc(C(=O)Nc2cccc(Br)c2)c1`, the growth (% of control) in test [1] (setting [3]) was 26.6%; in test [1] (control condition), 101%. Moreover, the figures for the O2 uptake (% of control) in test [1] (stronger effect = lower value) and in test [2] were 90.2% and 18.6% (active), respectively.
In the case of `Cc1cccc(C(=O)Nc2ccccc2)c1`, the growth (% of control) came to 50% in test [1] (setting [3]) and 83.2% in test [1] (control condition). In addition, the O2 uptake (% of control) in test [1] (stronger effect = lower value) is 103%; in test [2] it was 42.3% (active).
On the same counts, the results for `O=C(Nc1ccc(N2CCOCC2)cc1)c1ccccc1I` are 86.7%, 96.2%, 86.1% and 59.6% (active).
The like results for `Nc1cccc(S(=O)(=O)c2cccc(NC(=O)c3cccc(Cl)c3)c2)c1` were, in that order, 94.1%, 83.7%, 110% and 98.3% (inactive).
With `Cc1cccc(C(=O)Nc2cccc([N+](=O)[O-])c2)c1`, the growth (% of control) stood at 36.7% in test [1] (setting [3]) and 80.2% in test [1] (control condition). The O2 uptake (% of control) was 98.8% in test [1] (stronger effect = lower value) and 34.3% (active) in test [2].
`O=C(Nc1ccc(N2CCOCC2)cc1)c1cccc(F)c1`: the values for the growth (% of control) in test [1] (setting [3]) and in test [1] (control condition) were 94.7% and 90.8%, respectively. Besides, the results for the O2 uptake (% of control) in test [1] (stronger effect = lower value) and in test [2] were 104% and 86.3% (inactive), respectively.
On the same counts, the results for `O=C(Nc1cccc(OCc2ccccc2)c1)c1cccc(Br)c1` are 90.8%, 93.9%, 107% and 88.7% (active).

The values above are taken from PubChem BioAssay AID1259412 (Laboratorio de Genomica e Expressao (LGE), UNICAMP, 2018).
